Measurements: PubChem BioAssay (Tox21)
“And” between values parts separate entries of the source, which are not always exact repeats. Equal values may be shown once. Inconclusive results are not listed. More than one record can exist for a structure, and the calls need not agree. The source made the active and inactive calls. Calls come from the whole dose curve; as a rule, active = well fitted curve in the direction sought with a large enough effect in the repeat runs; inconclusive = weak or mixed curves; inactive = no such curve, though single readings can be large; an effect the other way counts as inactive or inconclusive.

Columns and labels:
[1] = qHTS RealTime-Glo MT Cell Viability Assay in HEK293 cells - 0 hour (AID 1224880); note: nearly all actives have a fitted effect of over 45% in size
How it was run: (§1)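 Luminescence, which tracks viable cell number through reduction of the prosubstrate to a NanoLuc substrate, was read over continuous 37 C culture. Cells (600/well) were premixed with reagent and rested 5 h before 23 nL of compound in DMSO was pinned.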

[2] = A CellTox Green Cytotoxicity Assay to monitor cytotoxicity in HEK293 cells - 32 hour (AID 1224881); note: nearly all actives have a fitted effect of over 40% in size
How it was run: (§2)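 Fluorescence from a DNA-binding dye excluded by viable cells was measured repeatedly in the same HEK293 wells (600 cells/well) during continuous compound exposure at 37 C. Each assay gives one read point: 0, 8, 16, 24, 32 or 40 h.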

[3] = A CellTox Green Cytotoxicity Assay to monitor cytotoxicity in HepG2 cells - 0 hour (AID 1224882); note: nearly all actives have a fitted effect of over 35% in size
How it was run: (§3)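 Real-time cytotoxicity: fluorescence of a cell-impermeant cyanine dye binding DNA of dead HepG2 cells, measured repeatedly (0–40 h) during compound exposure at 37 C. Cells seeded 600/well with reagent, dosed after 5 h.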

[4] = A CellTox Green Cytotoxicity Assay to monitor cytotoxicity in HepG2 cells - 32 hour (AID 1224883); note: nearly all actives have a fitted effect of over 50% in size
How it was run: as §3

[5] = A CellTox Green Cytotoxicity Assay to monitor cytotoxicity in HEK293 cells - 8 hour (AID 1224884); note: nearly all actives have a fitted effect of over 35% in size
How it was run: as §2

[6] = qHTS RealTime-Glo MT Cell Viability Assay in HepG2 cells - 16 hour (AID 1224885); note: nearly all actives have a fitted effect of over 50% in size
How it was run: (§4)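 Luminescence read-out: viable HepG2 cells reduce a prosubstrate to a NanoLuc substrate, giving a signal proportional to live cell number. Reads taken at 0, 8, 16, 24, 32 and 40 h of compound exposure at 37 C.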

[7] = qHTS RealTime-Glo MT Cell Viability Assay in HEK293 cells - 24 hour (AID 1224886); note: nearly all actives have a fitted effect of over 50% in size
How it was run: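 Nonlytic real-time viability readout: viable cells convert prosubstrate to NanoLuc substrate, giving luminescence proportional to live cell number. HEK293, 600 cells/well, compound added after 5 h, continuous culture at 37 C.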

[8] = qHTS RealTime-Glo MT Cell Viability Assay in HEK293 cells - 8 hour (AID 1224887); note: nearly all actives have a fitted effect of over 50% in size
How it was run: as §1

[9] = A CellTox Green Cytotoxicity Assay to monitor cytotoxicity in HEK293 cells - 16 hour (AID 1224888); note: nearly all actives have a fitted effect of over 35% in size
How it was run: as §2

[10] = qHTS RealTime-Glo MT Cell Viability Assay in HepG2 cells - 0 hour (AID 1224889); note: nearly all actives have a fitted effect of over 50% in size
How it was run: as §4

Measured: Potency
Potency is the fitted concentration of half-maximal effect.

C[C@]12CC[C@H]3[C@@H](CCC4=CC(=O)CC[C@@]43C)[C@@H]1CC[C@@H]2C(=O)CO
active: [1] 17.4 µM | [7] 24.5 µM | [10] 4.36 µM and 9.52 µM
inactive: all other assays above

NC=O
inactive: all assays above

Cc1ccc2c(n1)Oc1ccc(C(C)C(=O)OCC(=O)N(C)C)cc1C2 (stereo not given)
inactive: all assays above

O=C(O)c1ccccc1Nc1cccc(C(F)(F)F)c1
inactive: all assays above

CN(C)c1nc(N(C)C)nc(N(C)C)n1
inactive: all assays above

CCC(C)(O)CCCC(C)C (stereo not given)
inactive: all assays above

Nc1ccc(Cl)cc1Cl
inactive: all assays above

COC(=O)c1ccccc1
inactive and 12.3 µM (active): [7]
inactive: all other assays above

CCCCC(CC)COC(=O)c1ccc(N(C)C)cc1 (stereo not given)
inactive: all assays above

CCOCCOCCO
inactive: all assays above

COc1ccc(OC)c(C(O)CNC(=O)CN)c1 (stereo not given)
inactive: all assays above

COc1c(Cl)c(Cl)c(Cl)c(Cl)c1Cl
inactive: all assays above

Cc1ncc[nH]1
inactive: all assays above

CCC(C)CO (stereo not given)
inactive and 24.5 µM (active): [7]
inactive and 43.6 µM (active): [3] | [4]
inactive: all other assays above

CC(CCC(=O)O)(c1ccc(O)cc1)c1ccc(O)cc1
inactive: all assays above

CC(C)OC(=O)C(C)(C)Oc1ccc(C(=O)c2ccc(Cl)cc2)cc1
active: [7] 19.5 µM and 10.7 µM | [8] 24.5 µM and 16.9 µM
inactive: all other assays above

CC(C)=CCCC(C)CCO (stereo not given)
inactive: all assays above

CC(=O)c1ccccn1
inactive: all assays above

Brc1cc(Oc2cc(Br)c(Br)c(Br)c2Br)c(Br)c(Br)c1Br
inactive: all assays above

Cc1ccc(C)c(O)c1C
inactive: all assays above

Cc1cc2nc3c(=O)[nH]c(=O)nc-3n(C[C@H](O)[C@H](O)[C@H](O)CO)c2cc1C
active: [2] 48.5 µM and 45.5 µM and 11.7 µM | [3] 43.2 µM and 40.5 µM and 11.7 µM | [4] 43.2 µM and 40.5 µM and 11.7 µM | [5] 43.2 µM and 40.5 µM and 11.7 µM | [9] 43.2 µM and 40.5 µM and 11.7 µM
inactive: all other assays above

NNc1ccc(C(=O)O)cc1
inactive: all assays above

OCCO
inactive: all assays above

C[Si](C)(C)O[Si](C)(C)C
inactive: all assays above

CCCC(=O)O
inactive: all assays above

O=C(c1ccccc1)c1ccccc1O
inactive: all assays above

COC(=O)CCC(=O)OC
inactive: all assays above

c1ccc2sc(SSN3CCOCC3)nc2c1
active: [2] 38.8 µM and 54.9 µM | [4] 54.8 µM and 54.9 µM | [6] 54.9 µM | [7] 38.8 µM and 49 µM | [8] 48.9 µM
inactive: all other assays above

COC(=O)C1=C(C)NC(C)=C(C(=O)OCCN(C)Cc2ccccc2)C1c1cccc([N+](=O)[O-])c1 (stereo not given)
inactive: [2] | [3] | [5] | [9]
active: [1] 5.46 µM and 6.01 µM | [6] 24.4 µM and 10.7 µM | [7] 21.7 µM and 19 µM | [8] 24.4 µM and 19 µM | [10] 6.13 µM and 3.38 µM
48.7 µM (active) and inactive: [4]

CCCCNS(=O)(=O)c1ccccc1
inactive and 6.16 µM (active): [7]
inactive: all other assays above

O=[N+]([O-])c1ccc2c(c1)Cc1ccccc1-2
inactive: all assays above

CCCc1c(OCCCCc2nn[nH]n2)ccc(C(C)=O)c1O
inactive: all assays above

Cc1c(OCC(F)(F)F)ccnc1CS(=O)c1nc2ccccc2[nH]1 (stereo not given)
active: [7] 19.5 µM and 19 µM | [8] 21.9 µM and 23.9 µM
inactive: all other assays above

C/C=C/C(=O)O
inactive: all assays above

O=C(OCc1ccccc1)c1ccccc1O
inactive: all assays above

CCCCOCCOCCO
inactive: all assays above

Nc1ccc(Nc2ccccc2)cc1
active: [7] 48.5 µM | [8] 21.6 µM and 21.9 µM
inactive: all other assays above

O=C(Nc1ccc([N+](=O)[O-])cc1Cl)c1cc(Cl)ccc1O
active: [2] 38.9 µM | [4] 4.9 µM and 2.93 µM | [7] 5.49 µM and 1.04 µM
inactive: all other assays above

CC(C)=CCC/C(C)=C\CO
inactive: all assays above
